Source: PubChem (several laboratories)
Hits are enriched below; roughly 1.2% of the tested compounds scored in any of these assays.
Rv3671c inh = Rv3671c serine protease inhibitors, primary screen, biochemical, fluorescence polarization, M. tuberculosis H37Rv; inhibition, % at 5.96 µM; 320,000 tested, 0.048% active; in the data active = inhibition above about 38%;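 note: extracellular domain of Rv3671c used as enzyme; 0% = enzyme with DMSO and 100% = no enzyme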
SSB-PriA inh = inhibitors of Klebsiella pneumoniae PriA binding to SSB C-terminal tail, primary screen, biochemical, AlphaScreen | AID 1272365, 2023 | inhibition, % at 33 µM | 430,000 tested, 0.6% active | AlphaScreen SSBct-PriA binding, biotinylated peptide | PriA–SSB C-terminal tail interaction (Klebsiella pneumoniae); in the data active = inhibition mostly above about 37%, no sharp cut-off; inactive = mostly below about 20%;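 note: plate controls were negative control peptide for no effect and reference peptide for full effect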
UGM FP inh = M. tuberculosis UGM enzyme inhibitors, primary screen, biochemical, fluorescence polarization, single point. 320,000 tested, 0.06% active. UDP-galactopyranose mutase (Mycobacterium tuberculosis (strain ATCC 25618 / H37Rv)), …. inhibition, % at 10 µM. purified UGM, fluorescence polarization probe displacement; in the data active = inhibition above about 10%, passing the limit was not always enough; inconclusive = no clear call, values can overlap the other calls
Target sequence (P9WIQ1 whole entry, looked up): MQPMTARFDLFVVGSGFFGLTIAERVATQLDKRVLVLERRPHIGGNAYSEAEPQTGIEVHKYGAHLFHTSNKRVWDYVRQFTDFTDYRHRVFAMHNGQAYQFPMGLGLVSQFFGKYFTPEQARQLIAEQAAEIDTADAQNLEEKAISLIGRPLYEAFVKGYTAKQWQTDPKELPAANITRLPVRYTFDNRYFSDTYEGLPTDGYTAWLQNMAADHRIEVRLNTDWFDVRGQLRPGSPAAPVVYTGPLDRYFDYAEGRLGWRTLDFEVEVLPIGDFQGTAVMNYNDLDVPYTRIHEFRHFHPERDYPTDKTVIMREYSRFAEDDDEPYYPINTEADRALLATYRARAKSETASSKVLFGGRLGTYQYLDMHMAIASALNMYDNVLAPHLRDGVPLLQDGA
FadD28 FP inh = inhibitors of FadD28 bisubstrate probe binding, primary screen, biochemical, fluorescence polarization, single point | inhibition, % at 12.5 µM | 360,000 tested, 0.22% active; in the data active = inhibition above about 8.5%, passing the limit was not always enough; inconclusive = no clear call, values can overlap the other calls
PrP UTR inh = inhibition of PrP 5' UTR reporter expression. cell-based PrP 5' UTR mRNA reporter, plate reader. inhibition, % (test concentration not listed). 340,000 tested, 0.35% active. AID 488862, 2010; in the data active = inhibition above about 52%; note: 0 = median of the neutral control wells
PrPC surface inh = inhibitors of human cell surface prion protein PrPC, primary screen, cell-based, TR-FRET. Major prion protein (Homo sapiens), P04156. TR-FRET read-out. inhibition, % at 13.8 µM. 370,000 tested, 0.43% active; in the data active = inhibition above about 24%; note: 0% = median of the test wells and 100% = reference compound wells
* marks the source's active call; other numbers are inactive results; ? = inconclusive; . = no result shown; ! = not active in a repeat.

SMILES	Rv3671c inh	SSB-PriA inh	UGM FP inh	FadD28 FP inh	PrP UTR inh	PrPC surface inh
O=C(Nc1cccc(Cl)c1)N(CC(F)(F)F)C1CCOCC1	.	-14	.	.	.	.
Cc1nc2ccccn2c(=O)c1NC(=O)NC1CCCCC1	.	3	.	.	.	.
S=C(NNc1ccnc2cc(Cl)ccc12)Nc1ccccc1Cl	3	40*	2	-2	-27	8
Cn1c(=O)c2sccc2n2c(CCC(=O)NCCc3c[nH]c4ccccc34)nnc12	.	0	.	.	.	.
CCN(Cc1ccccc1)c1ccc(C=NN2CCOCC2)cc1	.	47*	.	.	.	.
O=C(NCc1cnn2c1CCCC2)c1c(F)cccc1F	.	-10	.	.	.	.
O=C(N/N=C/c1cc(Br)c(O)c(Br)c1)c1cc2c(ccc3ccccc32)o1	.	.	0	25*	0	4
O=C1CCCN1Cc1cn(C2CN(S(=O)(=O)c3cccc4nsnc34)C2)nn1	.	-13	.	.	.	.
CC1(C)Cc2cccc(OCC(=O)NCC(C)(O)c3cc4ccccc4o3)c2O1 (centres undefined)	.	-9	.	.	.	.
CCOCCCn1c(SCC(=O)Nc2oc(C)c3c(C)n[nH]c(=O)c23)nc2ccccc2c1=O	.	10	.	0	-8	-13
Cc1ccc2oc(C(=O)N(Cc3ccc(N(C)C)cc3)C3CCS(=O)(=O)C3)c(C)c2c1 (centres undefined)	-2	43*	2	-2	-70	-6
CN(C)S(=O)(=O)c1cccc(NC(=O)CNCc2ccccn2)c1	16	50*	-2	-1	-3	-5
NCc1nncn1-c1ccc(F)cc1	.	-10	.	.	.	.
Cc1cccc(/C=N/n2c(C3CCCCC3)n[nH]c2=S)c1	-7	.	2	11*	-8	.
NNc1nc(-c2ccccc2)cc(-c2ccccc2O)n1	-2	40*	1	-3	-22	.
CO[C@@]1(CNC(=O)CCc2cccc(Cl)c2)CCSC1	.	-7	.	.	.	.
CC12CCC3C(CCC4CC(=O)/C(=C\c5ccc(Br)cc5)CC43C)C1CCC2O (centres undefined)	.	8	.	.	.	.
O=C(CN1C(=O)COc2ccccc21)Nc1ccc(Cl)cc1	.	52*	.	.	.	.
CCCN1CCCc2cc(CCNC(=O)COc3cccc(C)c3)ccc21	.	90*	.	.	.	.
COc1ccccc1CNC(=O)C(=O)NCC1CCCN1S(=O)(=O)c1ccccc1 (centres undefined)	.	4	.	.	.	.
CCc1ccccc1Nc1nc(-c2cccnc2)cs1	2	-3	1	?	-7	6
O=C1N/C(=N\S(=O)(=O)c2ccccc2)S/C1=C\c1cc([N+](=O)[O-])ccc1O	6	.	-8	19*	-15	-10
COc1cc2nc(N(CCCN(C)C)C(=O)c3ccc(C(=O)c4ccccc4)cc3)sc2cc1OC	8	37*!	-2	-4	-5	-7
CCN(CCCNC(=O)c1[nH]c(C)c(C(C)=O)c1C)c1cccc(C)c1	10	40*	-2	-1	-16	3
COc1ccc(NC(=O)CSc2nccn(-c3ccc(F)c(Cl)c3)c2=O)c(OC)c1	.	-15	.	.	.	.
SMILES	Rv3671c inh	SSB-PriA inh	UGM FP inh	FadD28 FP inh	PrP UTR inh	PrPC surface inh
Clc1cccc(-c2ccc(CNCc3ccccn3)o2)c1	-1	33	-3	-1	-14	-1
COC(=O)c1cc(NS(=O)(=O)c2ccc(N3CCC(C)CC3)c([N+](=O)[O-])c2)cc(C(=O)OC)c1	-63	56*	0	-1	-2	5
CCOc1ccc(-n2c(SCC(=O)Nc3nc4ccccc4s3)nc3c(c2=O)SCC3)cc1	.	-12	.	.	.	.
O=C(O)c1ccc(C2CCCCC2)cn1	-31	116*	-2	-4	-13	1
CCCCNC(=O)Cn1cnc(-c2ccc(OCC)cc2)cc1=O	.	-15	.	.	.	.
N#CCCN1CCCc2cc(N=Nc3ccc(C(F)(F)F)cc3)ccc21	6	45*	1	-1	-75	9
NC(CCc1ccccc1)c1csc(NC(=O)NCCc2ccccc2)n1 (centres undefined)	.	.	.	-3	.	1
Nc1ccc2nc(-c3ccc(N)c(Cl)c3)[nH]c2c1	29	44*	-6	3	-79	5
N#Cc1nc(COc2ccc(Cl)cc2)oc1N1CCCCCC1	-1	52*	0	-1	-14	12
CCOc1ccccc1C(=O)NCCn1ccnc1-c1ncccn1	.	55*	.	.	.	.
COc1cccc2c(=O)n(CC(=O)Nc3ccc(F)cc3)ccc12	2	104*	2	-2	-8	2
Cc1csc(NC(=O)Cc2cc(=O)[nH]c(SCc3cccc(Cl)c3)n2)n1	.	-7	.	.	.	.
COc1ccc(Cl)c2sc(NC(=O)c3cccs3)nc12	.	-12	.	.	.	.
COc1cccc(NC(=S)NN=C2CC(C)(C)Oc3ccc(O)cc32)c1	.	40*	.	.	.	.
O=C(O)c1ccc2c(c1)[C@@H]1C=CC[C@@H]1[C@H](c1ccccn1)N2	28	15	1	19*	-18	15
CC(C)Sc1nsc2nc(=O)c(/C=C3\C=Nc4ccccc43)c(N)n12	-51	.	1	19*	-11	2
COc1ccc(N(C(C)C(=O)N2CCC(Cc3ccccc3)CC2)S(C)(=O)=O)cc1 (centres undefined)	-1	55*	1	-2	-15	14
COCCNC(=O)c1ccc(=O)n(Cc2cccc(F)c2)n1	.	-19	.	.	.	.
CC(C)(C)S(=O)(=O)[C@H]1CCN(C(=O)c2cccc(Br)c2)C1	.	-16	.	.	.	.
CCOC(=O)N1CCC(NC(=O)c2ccc3nc(-c4cccc(Cl)c4)cc(OCC)c3c2)CC1	.	-12	.	.	.	.
CC(/C=C\C=C\c1ccccc1)=NNC(=O)c1cncc(Br)c1	.	-3	.	.	.	.
CC(C)C[C@@H](CN1CCC[C@@H]1CN1C(=O)C(=O)NC[C@@H]1Cc1ccccc1)N1C[C@H](Cc2ccc(O)cc2)N(CC2CCCCC2)C(=O)C1=O	.	1	.	-1	-22	5
COc1cccc(NC(=O)CN(C)C(=O)c2cc3c(s2)CCCC3)c1	-5	2	-1	1	-14	16
O=[N+]([O-])c1cccc(-c2csc(=Nc3ccccc3)n2N2CCOCC2)c1	.	64*	.	.	.	.
CCOC(=O)c1c(C)n(Cc2ccccc2)c2ccc(OCC(O)Cn3nc(C)nc3C)cc12 (centres undefined)	-5	104*	0	-1	-9	0
c1ccc(-c2cnc(-c3ccccc3)nn2)cc1	1	-16	1	0	-24	-9
COc1ccc(S(=O)(=O)N(CC(C)C)C2CCS(=O)(=O)C2)cc1OC (centres undefined)	8	38*	3	0	-37	-3
Cc1ccc(C)c(Cn2cccc(C(=O)Nc3ccc(F)c([N+](=O)[O-])c3)c2=O)c1	.	-10	.	.	.	.
Cc1ccc(-c2nc(-c3ccccc3)no2)c(Cl)c1	-3	104*	-1	0	65*	-1
